Most compounds without a hit are left out; they make up all but 2.4% or so of the library.
CHO-K1 Ca PAM = nonselective calcium activators in parental CHO-K1 cells, primary screen, counter-screen for M1 PAM project, cell-based, Fluo-8 calcium fluorescence, full deck, 1536-well. ATP EC20; 0% at ATP EC20, 100% at ATP max. activation, % at 3 µM. 360,000 compounds, 0.02% hits. AID 602247, 2012;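 active = activation above the run cutoff, the mean activation of all test compounds plus 3 SD, cut at about 40% in these data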;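 note: peak over basal fluorescence ratio in a 140 s read after ATP addition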
M1 ag parental = counter-screen for M1 agonists: effect in parental CHO-K1 cells; AID 602248, 2012; 360,000 compounds, 0.48% hits; Fluo-8 calcium fluorescence; scaled to maximal ATP response, vehicle zero; activation, % at 3 µM; in the data active = activation above about 15%;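 note: untransfected CHO-K1 host cells lacking M1 receptor as counterscreen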
CHRM1 PAM = human M1 muscarinic receptor positive allosteric modulators, primary screen, CHO-K1 cells, Fluo-8 calcium fluorescence, 1536-well; CHO-K1 hM1, ACh EC20; 0% = ACh EC20, 100% = maximal ACh; 360,000 compounds, 0.088% hits; Muscarinic acetylcholine receptor M1 (Homo sapiens), P11229; activation, % at 3 µM; in the data active = activation above about 19%, passing the limit was not always enough
Target sequence (P11229 whole entry, looked up): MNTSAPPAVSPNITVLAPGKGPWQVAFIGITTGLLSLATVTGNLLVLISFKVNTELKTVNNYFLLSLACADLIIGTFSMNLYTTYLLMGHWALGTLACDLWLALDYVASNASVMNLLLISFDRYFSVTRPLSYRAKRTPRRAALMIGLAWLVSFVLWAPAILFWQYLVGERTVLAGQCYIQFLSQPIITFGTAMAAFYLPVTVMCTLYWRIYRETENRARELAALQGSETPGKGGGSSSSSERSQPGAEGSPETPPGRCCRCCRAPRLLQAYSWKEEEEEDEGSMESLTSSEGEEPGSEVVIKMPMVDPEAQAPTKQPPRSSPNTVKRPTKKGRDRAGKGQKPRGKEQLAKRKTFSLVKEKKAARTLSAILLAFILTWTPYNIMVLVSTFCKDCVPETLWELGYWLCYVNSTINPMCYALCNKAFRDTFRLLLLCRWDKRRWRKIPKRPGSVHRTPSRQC
M1 antag = human M1 muscarinic receptor antagonists, primary screen, CHO-K1 cells, Fluo-8 calcium fluorescence, 1536-well | Muscarinic acetylcholine receptor M1 (Homo sapiens), P11229 | CHO-K1 hM1, ACh EC80 antagonist | inhibition, % at 3 µM | 360,000 compounds, 1.3% hits | AID 588852, 2011;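 active = percent inhibition above its own plate's cutoff, namely the mean of that plate's compound wells plus 3 SD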;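 note: peak over basal fluorescence ratio during 140 s after agonist addition; 0% = ACh EC80 plus DMSO and 100% = DMSO alone without agonist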
M1 ag = human M1 muscarinic receptor agonists, primary screen, Fluo-8 calcium fluorescence, CHO-K1 cells, HTS; 360,000 compounds, 0.33% hits; CHO-K1 hM1, agonist mode; 0% DMSO, 100% acetylcholine EC100; activation, % at 3 µM; Muscarinic acetylcholine receptor M1 (Homo sapiens), P11229;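 active = activation above the run's mean compound activation plus 3 SD, cut at about 16% in these data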;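 note: peak over basal fluorescence ratio within a 140 s kinetic read after compound addition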
CHO-K1 Ca antag = nonselective inhibitor or artifact in parental CHO-K1 cells; ATP-induced calcium, Fluo-8 fluorescence; inhibition, % at 3 µM; 360,000 compounds, 0.6% hits;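 active = inhibition above a per-plate cutoff, the plate's mean sample inhibition plus 3 SD, cut at about 24% in these data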;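 note: 0% = DMSO plus EC80 ATP and 100% = DMSO alone without ATP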
Active calls of the source: *; . = no result given.

SMILES	CHO-K1 Ca PAM	M1 ag parental	CHRM1 PAM	M1 antag	M1 ag	CHO-K1 Ca antag
Cc1ccc(C(C)C)c(OCCCn2ccnc2C)c1	12	1	-30	100*	-9	-10
COc1ccc(Cc2nnc(NC(=O)CSc3ccc(C)cc3)s2)cc1OC	42*	49*	15	-7	61*	-22
CC(C)C[C@@H]1CN(CCCC[C@H]2CNC(=O)C(=O)N2CCC2CCCCC2)C(=O)C(=O)N1Cc1ccccc1	6	1	.	.	.	-22
Cc1cc(C)cc(OCC(=O)Nc2ccc(N3CCCC3)cc2)c1	0	0	-36	56*	-12	-10
CN(C)c1ncc(CN2CCC(CO)(CCCc3ccccc3)CC2)s1	-2	0	3	-11	20*	-8
Cc1ccccc1C(=O)N1CCC(C(=O)N2CCCc3ccccc32)CC1	28	5	5	-1	2	-6
OCCNc1nc2nonc2nc1NCCO	13	0	6	-2	-5	-5
Cc1ccc(S(=O)(=O)N2CCCCC2CCNC(=O)C(=O)Nc2ccccc2F)cc1 (centres undefined)	-1	0	6	-8	-2	-8
O=C(CCl)Nc1cccc2ncccc12	18	1	9	-11	-4	-16
CCOC(=O)c1c(C)n(C)c2ccc(OCC(O)CNCCc3ccccc3)cc12 (centres undefined)	4	12	6	-8	-8	31*
CN(Cc1nc(-c2ccc(Cl)cc2)no1)C(=O)c1ccc2c(c1)OCO2	0	6	-1	1	1	5
CCn1c(P(C)(=O)O)nc2cc(NC(=O)c3ccccc3Cl)ccc21	-13	0	2	0	-6	24*
CN(C)c1ccc(/C=C/C(=O)c2c(O)c3ccccc3oc2=O)cc1	9	32*	-12	12	30*	3
CCCCn1nnnc1C(c1ccnc2ccccc12)N1CCN(C/C=C/c2ccccc2)CC1 (centres undefined)	-5	0	-27	80*	-6	-9
CC(=O)c1cccc(NC(=O)C(C)OC(=O)c2cccc(S(=O)(=O)N3CCN(C)CC3)c2)c1 (centres undefined)	0	1	-24	71*	68*	-10
O=[N+]([O-])c1ccc(N/N=C/C=C/c2ccco2)cc1	-4	21*	-14	35	12	19
CC[C@H](C)Cc1cn([C@@H](CCCCNC(=O)OC(C)(C)C)C(=O)NCCCCCCCCCCC(=O)N2CCN(C(=O)OC(C)(C)C)CC2)nn1	-6	5	-28	48*	-2	-1
CCOC(=O)Nc1ccc2c(c1)N(C(=O)OC)c1ccccc1CC2	9	0	3	-2	-2	-7
O=C(c1cc(=O)[nH]c2ccccc12)N1CCN(S(=O)(=O)c2ccc3ccccc3c2)CC1	-5	3	-4	21	-1	26*
CNc1ccc2c3c(cccc13)C(=O)N(C)C2=O	-13	98*	-35	73*	313*	30*
CCOCCNC(=O)c1ccccc1C(=O)NCCOCC	-3	0	7	-8	-3	30*
O=C(CNC(=O)c1ccc(S(=O)(=O)N2CCCC2)cc1)N/N=C/c1c(Cl)cccc1Cl	-15	20*	-13	16	-6	21
Cc1cc(N=Nc2ccc(C)c(N=Nc3cc(C)c(N)cc3N)c2)c(N)cc1N	2	0	4	-3	-8	-12
CCCN1CCN(CCCNC(=O)c2ccc3c(c2)NC(=O)c2ccccc2S3)CC1	6	0	-20	42*	-5	-6
O=C(N/N=C/c1ccc(O)cc1)c1ccc(COc2cc(Cl)ccc2Cl)o1	20	15*	0	0	36*	14
SMILES	CHO-K1 Ca PAM	M1 ag parental	CHRM1 PAM	M1 antag	M1 ag	CHO-K1 Ca antag
CCN(CC)C(=O)c1ccc(COc2ccc(Cl)c(C)c2)o1	4	10	-10	32*	4	20
O=C1CC(N2CCN(C/C=C/c3ccccc3)CC2)C(=O)N1Cc1cccs1 (centres undefined)	16	2	-24	87*	-8	-20
O=C(NCCC(=O)N1CCN(c2ccc(F)cc2)CC1)c1ccco1	-8	0	0	1	-3	-7
CCCC(=O)N1CCCC(C(=O)c2cccc(OC(C)C)c2)C1 (centres undefined)	12	0	8	-11	-7	3
CCc1ccc(NC(=O)CSc2nc3cc(C(=O)OC)ccc3c(=O)n2Cc2ccco2)cc1	-1	0	5	-4	-3	10
CN(C)C1(CNC(=O)Nc2ccccc2)CCCCC1	13	1	7	-9	-8	-8
CCN(CC)CCC/C(=N\O)C(O)(c1ccccc1)c1ccccc1	11	1	-22	95*	-5	-14
COc1ccccc1CNC(=O)C1COc2ccccc2O1 (centres undefined)	14	0	4	-8	-3	-2
COC(=O)c1sccc1NC(=O)Nc1ccc(Cl)c(Cl)c1	-7	1	-8	30	-1	29*
COc1ccc(OCC(=O)Nc2nccs2)cc1	13	17*	6	-4	-4	-5
COc1ccc(Cl)cc1C(=O)NCC(c1ccco1)N1CCCC1 (centres undefined)	16	1	-12	14	-5	-8
COC(=O)c1ccc2[nH]c(C)cc(=O)c2c1	9	1	-23	69*	-6	-4
COc1ccc(-c2nc3ccccn3c2NCc2ccc3c(c2)OCO3)cc1	3	3	-9	13	-1	4
CCOC(=O)N1CCN(C(=O)C[C@@H]2C[C@@]3(C(=O)OC)CCCCC=C3N(Cc3cccc4ccccc34)C2=O)CC1	8	5	.	.	.	-3
O=C(Nc1ccc(F)cc1)N1CCOCC1	5	0	-3	4	-3	-5
O=C(NC(=S)Nc1ccc(CN2CCCCC2)cc1)c1cccc(OCc2ccccc2)c1	23	2	-27	96*	-8	-5
Cn1cccc1/C=C1\CC(C(C)(C)C)C/C(=C\c2cccn2C)C1=O (centres undefined)	-9	0	3	-1	-2	24*
Cc1ccc2c(c1)[C@H]1[C@H](CO2)[C@H](c2ccccc2)[C@]2(C)C(=O)Nc3ccccc3C(=O)N12	-5	0	-38	86*	-9	-9

Screening data from PubChem BioAssay.
